Laboratory results: PubChem BioAssay (NCI)
Values joined by “and” are separate entries in the source; they are usually repeats but may differ in a detail not shown here. Equal values may be shown once. This is part of a sample that, as a whole, favours compounds with a hit. Of some 83,000 tested, about 20% had one in any assay.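 In brief: 96-well plates, 48 h treatment, single concentration, percent growth endpoint.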 Active and inactive are the calls of the source. The calls were made as follows: active = growth percent below 10; inactive = the rest.

Experiments:
Assay in all cases: NCI-60 one-dose screen, 48 h (100 = growth as untreated, 0 = no growth, -100 = all killed)
SK-MEL-2 melanoma = conditions: 10 µM unless noted
SN12C renal = conditions: 10 µM unless noted
UO-31 renal = conditions: 10 µM unless noted
ACHN renal = conditions: 10 µM unless noted
CAKI-1 renal = conditions: 10 µM unless noted
A498 renal = conditions: 10 µM unless noted
MOLT-4 leukemia = conditions: 10 µM unless noted
EKVX NSCLC = conditions: 10 µM
TK-10 renal = conditions: 10 µM unless noted
CCRF-CEM leukemia = conditions: 10 µM

Structure (SMILES) | growth (SK-MEL-2 melanoma) | growth (SN12C renal) | growth (UO-31 renal) | growth (ACHN renal) | growth (CAKI-1 renal) | growth (A498 renal) | growth (MOLT-4 leukemia) | growth (EKVX NSCLC) | growth (TK-10 renal) | growth (CCRF-CEM leukemia)
OC1COC(OCc2ccccc2)C(O)C1O (stereo not given) | 99% (inactive) | 99.4% (inactive) | 81.9% (inactive) | 106% (inactive) | 105% (inactive) | 92.9% (inactive) | 98.9% (inactive) |  |  | 
Nc1ncnc2c1ncn2C1OC(COP(=O)(O)O)C(O)C1O (stereo not given) |  | 99.9% (inactive) | 100% (inactive) | 103% (inactive) | 106% (inactive) |  | 109% (inactive) | 113% (inactive) | 122% (inactive) | 105% (inactive)
Cl |  | 104% (inactive) | 87.1% (inactive) | 104% (inactive) | 95.6% (inactive) | 88.1% (inactive) | 88.5% (inactive) | 100% (inactive) | 109% (inactive) | 106% (inactive)
CC(C)(O)C(=O)O | 112% (inactive) | 102% (inactive) | 95.2% (inactive) | 104% (inactive) | 101% (inactive) | 103% (inactive) | 108% (inactive) | 94% (inactive) | 98.9% (inactive) | 
Fc1ccc([I+]c2ccc(F)cc2)cc1 | 68.8% (inactive) | 92.9% (inactive) | 74.6% (inactive) | 79.5% (inactive) | 61.2% (inactive) | 78.3% (inactive) | 54.8% (inactive) |  | 71.2% (inactive) | 48.2% (inactive)
COc1ccc(Nc2ccc3ccccc3c2)cc1 | 67.2% (inactive) | 76.9% (inactive) |  | 92% (inactive) | 52.3% (inactive) | 52.8% (inactive) | 71.5% (inactive) | 92.8% (inactive) | 77.2% (inactive) | 56.9% (inactive)
CC(=O)NCC(=O)c1ccc([N+](=O)[O-])cc1 | 136% (inactive) | 105% (inactive) | 80.5% (inactive) | 103% (inactive) | 103% (inactive) | 81.2% (inactive) | 98.4% (inactive) | 102% (inactive) |  | 99.5% (inactive)
CC1CCC2(OC1)OC1CC3C4CC=C5CC(O)CCC5(C)C4CCC3(C)C1C2C (stereo not given) | 122% (inactive) | 100% (inactive) | 86% (inactive) | 93.5% (inactive) |  | 110% (inactive) | 102% (inactive) | 96.6% (inactive) | 101% (inactive) | -55.7% (active)
c1ccc2c(c1)OC1OC2Oc2ccccc21 | 87.7% (inactive) | 98.9% (inactive) | 90.1% (inactive) | 101% (inactive) | 113% (inactive) | 117% (inactive) | 95.4% (inactive) | 105% (inactive) | 97.6% (inactive) | 97.6% (inactive)
COc1ccc(N/C=C/C2=[N+](C)c3ccccc3C2(C)C)c(OC)c1 | 114% (inactive) | 96.6% (inactive) | 78.8% (inactive) | 104% (inactive) | 81.9% (inactive) |  | 104% (inactive) |  | 106% (inactive) | 90.7% (inactive)
N#CC(C#N)N=Nc1cc(Cl)ccc1Cl | 85.6% (inactive) | 103% (inactive) |  | 94.1% (inactive) |  | 110% (inactive) | 92.4% (inactive) |  | 105% (inactive) | 94.7% (inactive)
O=C(O)CCCl | 123% (inactive) | 107% (inactive) | 97% (inactive) | 101% (inactive) | 102% (inactive) | 99.1% (inactive) | 109% (inactive) |  | 107% (inactive) | 93% (inactive)
CCCCOc1ccc(Nc2cc(Cl)ccc2C(=O)O)cn1 | 79.3% (inactive) and 112% (inactive) | 94.2% (inactive) and 104% (inactive) | 6.77% (active) and 86.2% (inactive) | 106% (inactive) and 89.9% (inactive) | 97.7% (inactive) and 94.4% (inactive) | 102% (inactive) | 94.6% (inactive) and 108% (inactive) | 101% (inactive) and 98.6% (inactive) | 112% (inactive) and 121% (inactive) | 82.3% (inactive) and 95% (inactive)
Cc1ccc(=O)[nH]n1 | 116% (inactive) and 99.5% (inactive) | 107% (inactive) and 99.3% (inactive) | 90.9% (inactive) and 95.1% (inactive) | 114% (inactive) and 108% (inactive) | 103% (inactive) and 97.7% (inactive) | 110% (inactive) and 94.1% (inactive) | 105% (inactive) and 101% (inactive) | 114% (inactive) and 115% (inactive) | 110% (inactive) and 101% (inactive) | 107% (inactive) and 99.6% (inactive)
c1ccc(CNCCNCc2ccccc2)cc1 | 102% (inactive) | 105% (inactive) | 79.4% (inactive) | 99.7% (inactive) | 98.5% (inactive) | 96.5% (inactive) | 105% (inactive) |  | 119% (inactive) | 92.6% (inactive)
Cc1ccc(S(=O)(=O)c2ccccc2)cc1 | 38.6% (inactive) | 50.4% (inactive) |  | 56% (inactive) | 25.4% (inactive) | 28% (inactive) | 32.5% (inactive) | 76.7% (inactive) | 51.6% (inactive) | 11.5% (inactive)
CCc1cc(C)cc(O)c1 |  | 105% (inactive) | 77.3% (inactive) | 117% (inactive) | 108% (inactive) | 102% (inactive) | 98.1% (inactive) | 101% (inactive) | 98.6% (inactive) | 98.4% (inactive)
Cc1cc(-c2cc(C)c(O)c(C)c2)cc(C)c1O | 73.5% (inactive) | 90.5% (inactive) | 77.1% (inactive) | 92.1% (inactive) | 59.4% (inactive) |  | 74.9% (inactive) | 68.2% (inactive) | 90.5% (inactive) | 82.6% (inactive)
O=C(CO)C(O)C(O)C(O)C(O)CO (stereo not given) | 104% (inactive) and 108% (inactive) | 99.8% (inactive) and 97.3% (inactive) | 97.8% (inactive) and 96.6% (inactive) | 110% (inactive) and 109% (inactive) | 102% (inactive) and 101% (inactive) | 97.5% (inactive) and 100% (inactive) | 106% (inactive) and 95.8% (inactive) |  | 106% (inactive) and 102% (inactive) | 103% (inactive) and 105% (inactive)

Structure (SMILES) | growth (SK-MEL-2 melanoma) | growth (SN12C renal) | growth (UO-31 renal) | growth (ACHN renal) | growth (CAKI-1 renal) | growth (A498 renal) | growth (MOLT-4 leukemia) | growth (EKVX NSCLC) | growth (TK-10 renal) | growth (CCRF-CEM leukemia)
O=C1OC(c2ccccc2)=N/C1=C\c1ccccc1 | 116% (inactive) | 102% (inactive) | 95.2% (inactive) | 104% (inactive) | 110% (inactive) |  | 105% (inactive) |  | 117% (inactive) | 100% (inactive)
O=C(Cc1ccccc1)c1ccc(O)c(Cl)c1 | 64.9% (inactive) | 31.1% (inactive) | 36.5% (inactive) | 37.6% (inactive) | 42.1% (inactive) | 105% (inactive) | 22.6% (inactive) | 66.1% (inactive) | 47.4% (inactive) | -27.2% (active)
NC(=O)NCCCC(N)C(=O)O (stereo not given) | 95.4% (inactive) | 104% (inactive) | 82.8% (inactive) | 98.7% (inactive) | 84.6% (inactive) | 113% (inactive) | 88.7% (inactive) |  | 99.3% (inactive) | 
CCOC(=O)c1c(C)cc(=O)oc1C | 125% (inactive) | 98.6% (inactive) | 88.9% (inactive) | 104% (inactive) |  |  | 101% (inactive) |  | 121% (inactive) | 100% (inactive)
Cn1cnc([N+](=O)[O-])c1Sc1ncn[nH]1 |  | 101% (inactive) | 82.9% (inactive) | 110% (inactive) | 68.4% (inactive) | 117% (inactive) | 121% (inactive) | 101% (inactive) | 106% (inactive) | 
CC[C@H](CC[C@@H](C)[C@H]1CC[C@H]2[C@@H]3CC=C4C[C@@H](O)CC[C@]4(C)[C@H]3CC[C@]12C)C(C)C | 100% (inactive) and 117% (inactive) | 94.7% (inactive) and 105% (inactive) | 92.7% (inactive) and 96.2% (inactive) | 94.4% (inactive) and 103% (inactive) | 93.2% (inactive) and 90% (inactive) | 103% (inactive) and 105% (inactive) | 108% (inactive) and 103% (inactive) | 102% (inactive) and 107% (inactive) | 91.7% (inactive) and 107% (inactive) | 91.1% (inactive) and 97.8% (inactive)
Brc1ccc(SSc2ccc(Br)cc2)cc1 | 101% (inactive) | 63.8% (inactive) | 49.6% (inactive) | 109% (inactive) | 106% (inactive) | 71.2% (inactive) | 4.43% (active) |  | 97.1% (inactive) | 8.01% (active)
CCCCCCCCCCNC(=O)CI | -50.1% (active) | 33.9% (inactive) | -90.1% (active) | -93.7% (active) | -93.5% (active) | 111% (inactive) | -28.9% (active) |  | 15.5% (inactive) | -47.1% (active)
OCCN1CCCCCCC1 | 112% (inactive) | 93.7% (inactive) | 88% (inactive) | 103% (inactive) | 93.2% (inactive) | 100% (inactive) | 106% (inactive) |  | 99.9% (inactive) | 
O=c1n(CC2CO2)c(=O)n(CC2CO2)c(=O)n1CC1CO1 (stereo not given) |  | 46.7% (inactive) | 38.2% (inactive) | 19.8% (inactive) | -7.84% (active) | 88.4% (inactive) | 19.2% (inactive) |  | 77.9% (inactive) | 32.5% (inactive)
N#CC(C#N)N=Nc1ccc(Cl)cc1 | 77.3% (inactive) | 33.5% (inactive) | 10.6% (inactive) | 26.9% (inactive) | 4.49% (active) | 86% (inactive) | 37.6% (inactive) | 77% (inactive) | 42.9% (inactive) | 28.6% (inactive)
O=C1NC(N/N=C\C(O)C(O)C(O)CO)=N/C1=C/c1ccc(Cl)cc1 (stereo not given) |  |  |  |  |  |  |  |  | 54.4% [100 µM] (inactive) and -100% [100 µM] (active) and 89.6% [100 µM] (inactive) | 
c1ccc(-c2nc3ccccc3s2)cc1 | 112% (inactive) | 88.7% (inactive) | 66.9% (inactive) | 87.1% (inactive) | 79.7% (inactive) | 100% (inactive) | 103% (inactive) | 85.5% (inactive) |  | 101% (inactive)
CCCCCCCCCCCCCCCc1ccc(N)c(OC2OC(CO)C(O)C(O)C2O)c1 (stereo not given) | 80.6% (inactive) | 87.6% (inactive) | 57.6% (inactive) | 86.1% (inactive) |  | 79.2% (inactive) | 60.8% (inactive) | 81.6% (inactive) | 113% (inactive) | 5.48% (active)
CC(=O)OC(C)C(=O)NCC(C)O (stereo not given) | 110% (inactive) | 106% (inactive) | 82.4% (inactive) | 102% (inactive) | 108% (inactive) | 98.2% (inactive) | 98.1% (inactive) |  | 113% (inactive) | 98.9% (inactive)
Nc1nc(N)c2[nH]cnc2n1 | 109% (inactive) | 102% (inactive) | 86.9% (inactive) | 89.3% (inactive) | 84.6% (inactive) | 109% (inactive) | 92.6% (inactive) | 97.5% (inactive) | 121% (inactive) | 98.2% (inactive)
ClCCOCCOc1ccc(C2CCCCC2)cc1 | 102% (inactive) | 96.3% (inactive) | 99.5% (inactive) | 108% (inactive) | 97.3% (inactive) | 73.1% (inactive) | 120% (inactive) |  | 108% (inactive) | 107% (inactive)
CC1(C)COC(=S)N1 | 107% (inactive) | 93.5% (inactive) | 90.7% (inactive) | 97.5% (inactive) | 95.7% (inactive) | 121% (inactive) | 108% (inactive) | 94.1% (inactive) | 101% (inactive) | 108% (inactive)
